Most compounds without a hit are left out; they make up all but 2.2% or so of the library.
LDHA block: qHTS assay for inhibitors of human lactate dehydrogenase | L-lactate dehydrogenase A chain (Homo sapiens), P00338 | purified LDHA, NADH/diaphorase-resazurin fluorescence; active compounds read low | activity change, % (values are at about 110 or 230 µM) | 0.15% of 480,000 active | AID 1347041, 2019; in the data active = activity change below about -30%; inconclusive = mostly about -25% to -30%
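Enzyme activity of human lactate dehydrogenase 5 (2 nM; 0.06 mM NADH, 0.2 mM pyruvate, 5 min, RT) is measured via a resazurin/diaphorase fluorescence readout of residual NADH.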
HepG2 tox-1: qHTS for Inhibitors of TGF-b: Cytotox Counterscreen; HepG2 CAGA-GFP viability, ATP luminescence, 18 h; Potency, µM (top dose mostly 46.1 µM), actives largely listed as cytotoxic; 0.76% of 410,000 active
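HepG2 CAGA-GFP cells (1000/well, DMEM with 1% FBS) received compound, then TGF-beta at 500 pg/mL final, and were incubated 18 hours at 37 degrees C. Viability was read by CellTiter-Glo luminescence. Media-only wells were set as complete cell-killing and DMSO as no toxicity.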
TGFb inhibitor: qHTS for Inhibitors of TGF-b | HepG2 CAGA-GFP TGF-b/SMAD3 reporter, GFP fluorescence, 18 h; TGF-beta stimulated, 500 pg/mL final | Potency, µM (titrated, usually from 46.1 µM), most hits filed as inhibitors | 1.2% of 410,000 active; also: nearly all actives have a fitted effect of over 65% in size
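GFP signal (ex488/em500-530) from TGF-beta-stimulated HEPG2 CAGA-GFP cells, 500 pg/mL final, 18 h at 37 degrees C in DMEM plus 1% FBS, normalized to unstimulated and DMSO-stimulated controls.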
S2 tox: Viability Counterscreen for Primary qHTS for Inhibitors of ATXN expression; S2 cells (HEK-293 line with an ATXN2-luciferase reporter) viability, CellTiter-Fluor protease fluorescence, 24 h; 0.49% of 400,000 active; Potency, µM (highest dose often 56.7 µM), usual class: cytotoxic; also: nearly all actives have a fitted effect of over 40% in size
mIDH1 inhibitor: qHTS for Inhibitors of mutant isocitrate dehydrogenase 1 (IDH1): qHTS; IDH1-R132H enzyme, NADPH consumption, diaphorase/resazurin fluorescence; Isocitrate dehydrogenase [NADP] cytoplasmic (Homo sapiens), O75874; 0.093% of 390,000 active; Potency, µM (doses to about 76.6 µM), actives largely listed as inhibitors; also: nearly all actives have a fitted effect of over 65% in size
Target sequence (O75874 whole entry R132H, stated change not applied): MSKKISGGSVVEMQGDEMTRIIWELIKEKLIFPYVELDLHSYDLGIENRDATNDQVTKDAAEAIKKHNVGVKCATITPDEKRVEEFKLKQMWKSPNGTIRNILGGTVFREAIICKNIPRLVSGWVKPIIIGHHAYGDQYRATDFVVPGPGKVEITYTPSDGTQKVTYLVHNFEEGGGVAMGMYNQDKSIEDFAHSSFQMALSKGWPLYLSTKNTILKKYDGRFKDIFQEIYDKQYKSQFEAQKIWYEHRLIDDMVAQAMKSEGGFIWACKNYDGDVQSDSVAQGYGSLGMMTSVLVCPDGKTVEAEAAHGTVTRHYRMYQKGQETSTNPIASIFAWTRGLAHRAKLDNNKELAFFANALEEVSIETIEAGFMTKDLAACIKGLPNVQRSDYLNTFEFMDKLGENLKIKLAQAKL
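IDH1-R132H (0.5 ug/mL) preincubated 30 min with compound, then NADPH (0.016 mM) and alpha-KG (2 mM) added; 80 min at RT, pH 7.5. Remaining NADPH coupled via diaphorase/resazurin to fluorescence (540/590 nm); concentration-response curves normalized to no-enzyme control.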
ATXN2 expr inh: Primary qHTS for Inhibitors of ATXN expression | 0.72% of 360,000 active | HEK-293 ATXN2-luciferase reporter, luminescence, 24 h | Potency, µM (highest dose often 57 µM), actives largely listed as inhibitors | AID 1745845, 2022; also: nearly all actives have a fitted effect of over 55% in size
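ATXN2-luciferase reporter cells (luciferase flanked by upstream and downstream ATXN2 gene portions) were treated 24 h at 37 °C with compounds at up to 57 uM. SteadyGlo luminescence gave expression; GF-AFC fluorescence gave viability.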
TGFb CAGA inh: qHTS for Inhibitors of TGF-b: Confirmation of Cherry Picks; shares compounds with TGFb inhibitor; AID 720534, 2013; HepG2 CAGA-GFP TGF-b reporter, GFP fluorescence, 18 h; cells stimulated with TGF-beta, 500 pg/mL; Potency, µM (doses to about 46.1 µM), usual class: inhibitors; 63% of 1,600 active; also: nearly all actives have a fitted effect of over 65% in size
HepG2 tox-2: qHTS for Inhibitors of TGF-b: Cytotox Counterscreen for Cherry Picks; shares compounds with TGFb inhibitor; HepG2 CAGA-GFP viability, ATP luminescence, 18 h; cells stimulated with TGF-beta, 500 pg/mL; Potency, µM (titrated, usually from 46.1 µM), most hits filed as inhibitors; 27% of 1,600 active; AID 720535, 2013; also: nearly all actives have a fitted effect of over 70% in size
CCL64 TGFb inh: qHTS for Inhibitors of TGF-b: CCL64 Cells Orthogonal Assay for Cherry Picks; shares compounds with TGFb inhibitor; CCL64 CAGA-GFP reporter, TGF-b stimulated, GFP fluorescence, 18 h; AID 720536, 2013; 41% of 1,600 active; Potency, µM (doses to about 46.1 µM), actives largely listed as inhibitors; also: nearly all actives have a fitted effect of over 65% in size
TGFb COP inh: qHTS for Inhibitors of TGF-b: Hit Validation in HepG2 Cells using COP promoter; shares compounds with TGFb inhibitor; HepG2 COP-GFP TGF-b reporter, GFP fluorescence, 18 h; cells stimulated by added recombinant TGF-beta; Potency, µM (highest dose often 46.1 µM), hits mostly inhibitors; 3% of 1,600 active; AID 720537, 2013; also: nearly all actives have a fitted effect of over 70% in size
Hits are given with their value; n = inactive; u = inconclusive; x = no result given; [ ] = remark or other dose. Unless noted, calls follow the shape of the dose curve; as a rule, active = well fitted curve in the direction sought with a large enough effect; inconclusive = small, poorly fitted or top-dose-only effect, or another doubt; inactive = no such curve, though single readings can be large; an effect the other way counts as inactive or inconclusive.

SMILES | LDHA block | HepG2 tox-1 | TGFb inhibitor | S2 tox | mIDH1 inhibitor | ATXN2 expr inh | TGFb CAGA inh | HepG2 tox-2 | CCL64 TGFb inh | TGFb COP inh
COc1ccc(N(C=O)C(=S)SC)cc1 | n | n | n | n | n | n | x | x | x | x
O=C(NC1CC(=O)N(c2ccc(Cl)cc2)C1)C(=O)c1c[nH]c2ccccc12 (configuration not stated) | n | n | u | x | n | x | x | x | x | x
CN(C)c1ccc(/C=C/c2ccc3cc(N(C)C)ccc3n2)cc1 | x | n | n | x | x | x | x | x | x | x
CCCCNc1c(-c2ccc(SC(C)CC)c(OC)c2)nc2ccc(Cl)cn12 (configuration not stated) | n | n | u | n | n | n | x | x | x | x
Cn1c(C(=O)N2CCCC(C(=O)NCCCSC3CCCCC3)C2)cc2sccc21 (configuration not stated) | n | n | 12.6µM | n | n | n | u | u | u | n
CCOc1cc(/C=C2\COc3ccccc3C2=O)cc(Br)c1OCC(=O)N(C)C | n | 13µM | 3.5µM | x | n | 22µM | 16µM | u | 15µM | u
O=C1CCCC2=C1C(c1cccc(Cl)c1Cl)n1nnnc1N2 (configuration not stated) | n | x | x | x | x | x | x | x | x | x
CC(C)C[C@H]1CN([C@@H](Cc2ccc(O)cc2)CN2CCC[C@@H]2CN2C(=S)NC[C@@H]2Cc2ccccc2)C(=S)N1CCc1ccccc1 | n | n | u | u | x | u | x | x | x | x
CCc1nc2c(OCCC3CCCCC3)cccn2c1N(C=O)Cc1ccccc1 | n | n | u | u | x | u | x | x | x | x
CC(C)C(=O)N1CCN(c2ccc(NC(=O)c3ccc([N+](=O)[O-])o3)cc2Cl)CC1 | n | n | 7.9µM | n | n | u | 5.8µM | 21µM | u | n
CCOC(=O)C1CCCN(c2c(NCCCN(C)c3ccccc3)c(=O)c2=O)C1 (configuration not stated) | n | n | n | n | n | n | x | x | x | x
Brc1cccc(-c2nc3ccc(Br)cn3c2Cc2ccsc2)c1 | n | n | 11.2µM | u | x | n | 23.1µM | u | u | n
O=C(Nc1ccc(Cl)cc1)Nc1csc([N+](=O)[O-])c1 | n | n | 3.98µM | n | n | u | 6.51µM | 6.51µM | 5.17µM | n
O=C(Nc1ccc2oc(-c3ccncc3)nc2c1)c1ccc([N+](=O)[O-])o1 | n | n | 5.6µM | u | n | n | 6.5µM | u | u | n
COc1ccc(-c2ccc(NS(=O)(=O)c3ccc(NC(C)=O)cc3)cc2)nn1 | n | n | n | n | n | n | x | x | x | x
COc1cc(Nc2nc(SCc3ccccc3F)nc3ccccc23)cc(OC)c1 | n | n | u | x | n | x | x | x | x | x
O=C(OC(C(=O)Nc1cc(Cl)cc(Cl)c1)c1ccccc1)C1=COCCO1 (configuration not stated) | n | n | 16µM | u | n | n | u | u | 18µM | n
C[C@]12c3[nH]c4ccc(Cl)cc4c3CCN1C(=O)[C@@H](CC(=O)NCc1cccc(C(F)(F)F)c1)C[C@@H]2C(=O)N1CCOCC1 | n | n | 10µM | x | n | u | 16µM | n | 15µM | n
CCOc1ccc(CCN2C(=S)N([C@@H](Cc3ccc(O)cc3)CN3CCC[C@@H]3CN3C(=S)NC[C@@H]3Cc3ccccc3)C[C@@H]2Cc2ccc(O)cc2)cc1 | n | n | 8.9µM | u | x | n | 6.5µM | u | 5.8µM | n
CC(=Nc1ccccc1)C1=C(O)C(Cc2ccccc2)NC1=O (configuration not stated) | n | n | u | u | n | n | u | n | 3.3µM | n
Cc1ccc(Cc2c(-c3cccc(Cl)c3)nc3ccc(C)cn23)cc1 | n | n | 10µM | u | x | n | 18.4µM | u | u | n
CCOc1ccc(-c2c(C(=O)N/N=C/c3sccc3C)nnn2-c2nonc2N)cc1 | n | n | n | u | n | n | x | x | x | x
O=c1cc(N2CCCCC2)c(-c2ccccc2)nn1Cc1ccccc1 | n | n | u | x | n | n[11.3 µM] | x | x | x | x
Cc1ccc(N2CCN(C(=O)c3cnn(-c4ccc(C)c(C)c4)c3C3CCNCC3)CC2)c(C)c1 | n | n | u | n | n | u | x | x | x | x
COc1ccccc1-n1cc([C@@H]2C[C@H]3CN(c4ccccc4)C(=O)[C@]34CCCN24)cn1 | n | n | 5µM | u | n | u | 0.73µM | u | 5.2µM | n
SMILES | LDHA block | HepG2 tox-1 | TGFb inhibitor | S2 tox | mIDH1 inhibitor | ATXN2 expr inh | TGFb CAGA inh | HepG2 tox-2 | CCL64 TGFb inh | TGFb COP inh
COc1ccc(-c2noc(CCC(=O)Nc3cc(Cl)c(OC)cc3OC)n2)cc1 | n | n | u | n | n | n | x | x | x | x
O=C(Nc1ccc(N2CCOCC2)c(Cl)c1)c1ccc([N+](=O)[O-])o1 | n | 13µM | 8.9µM | u | n | x | 15µM | 21µM | 13µM | u
CCc1nc(OCc2ccco2)c2sc3nc4c(cc3c2n1)COC(C)(C)C4 | n | n | u | n | n | n | u | n | n | n
CC(C)C(NS(=O)(=O)c1cccc2nsnc12)C(=O)NC1CCCCC1 (configuration not stated) | n | n | n | n | n | n | x | x | x | x
CCOC(=O)Nc1nc(-c2ccccc2)c(C(=O)c2ccc(Cl)cc2)s1 | n | n | 8.9µM | u | n | n | 7.3µM | n | 9.2µM | n
COc1ccc(-c2cn3c(n2)sc2cc(C(=O)NCc4ccccc4)ccc23)cc1 | n | n | n | x | n | x | x | x | x | x
C=CCOn1c(=O)c(-c2ccc(OC)c(OC)c2)[n+]([O-])c2ccccc21 | n | n | n | n | n | n | x | x | x | x
CC(=O)Oc1cccc(N2C(=O)c3ccc(C(=O)Nc4cccnc4)cc3C2=O)c1 | n | n | n | n | n | x | x | x | x | x
Cc1cc(NC(=O)c2ccc([N+](=O)[O-])o2)ccc1NC(=O)c1ccco1 | n | n | 7.1µM | u | n | n | 4.1µM | 21µM | u | n
Cc1ccc(S(=O)(=O)c2c(C)nn(-c3ccccc3)c2OC(=O)c2ccccc2F)cc1 | n | n | n | u | n | n | x | x | x | x
Cc1ccc(CN=C(N)Nc2nc(C)cc(C)n2)cc1 | n | n | 16µM | n | n | n | 15µM | u | u | n

High-throughput results deposited in PubChem by National Center for Advancing Translational Sciences (NCATS).
